Test results reported in PubChem BioAssay (NCI).
The panel holds about 79,000 compounds, 15% with a hit somewhere; the sample as a whole holds those more often. Calls of active or inactive are those of the source. Rule as the data show it: active = growth inhibition above about 70%; inactive = the rest.

How the values were obtained:
[1] = NCI Yeast Anticancer Drug Screen. Data for the mec2-1 strain (AID 157); conditions: S. cerevisiae mec2-1 strain, active compounds read high
Method in brief: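 Yeast mec2-1 mutant treated with compound. Readout: growth inhibition vs vehicle controls.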

[2] = NCI Yeast Anticancer Drug Screen. Data for the rad14 strain (AID 159);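 also: 0% = growth of vehicle-treated control cultures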; conditions: S. cerevisiae rad14 strain growth inhibition, active compounds read high
Method in brief: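 Inhibition of growth is reported for a repair-deficient yeast mutant following compound treatment, calculated relative to cultures that received vehicle.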

[3] = NCI Yeast Anticancer Drug Screen. Data for the sgs1 mgt1 strain (AID 161);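 also: 0% = growth of cultures given vehicle only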; conditions: S. cerevisiae sgs1 mgt1 strain, active compounds read high
Method in brief: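 Mutant yeast exposed to compound; growth scored against vehicle-only wells.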

[4] = NCI Yeast Anticancer Drug Screen. Data for the bub3 strain (AID 167); conditions: S. cerevisiae bub3 mutant strain, active compounds read high
Method in brief: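 Mutant yeast screening strain plus compound; vehicle-treated cultures serve as the 0% inhibition reference.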

[5] = NCI Yeast Anticancer Drug Screen. Data for the wt2 strain (AID 169); conditions: S. cerevisiae wt2 strain growth inhibition, active compounds read high
Method in brief: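 Read-out: growth inhibition versus vehicle-treated control cultures after compound exposure of the yeast strain.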

[6] = NCI Yeast Anticancer Drug Screen. Data for the mlh1 strain (AID 171);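 also: 0% = growth of vehicle-treated control cultures of the same strain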; conditions: S. cerevisiae mlh1 strain growth inhibition, active compounds read high
Method in brief: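 Read-out: growth inhibition versus vehicle controls. Strain: engineered yeast with a defined DNA repair or cell cycle defect, compound-treated.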

[7] = NCI Yeast Anticancer Drug Screen. Data for the sgs1 strain (AID 173);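 also: 0% = growth of vehicle-only control cultures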; conditions: S. cerevisiae sgs1 mutant, active compounds read high
Method in brief: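 Read-out: yeast growth inhibition relative to vehicle controls, following compound exposure of a strain with a defined DNA repair/cell cycle alteration.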

[8] = NCI Yeast Anticancer Drug Screen. Data for the mlh1 rad18 strain (AID 175); conditions: S. cerevisiae mlh1 rad18 strain growth inhibition, active compounds read high
Method in brief: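 Yeast w/ defined DNA-repair lesions; compound exposure; growth vs vehicle controls → % inhibition.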

[9] = NCI Yeast Anticancer Drug Screen. Data for the rad18 strain (AID 177); conditions: S. cerevisiae rad18 mutant growth inhibition, active compounds read high
Method in brief: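 Readout: growth inhibition vs vehicle controls. Cells: genetically altered yeast strain, DNA repair defect.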

[10] = NCI Yeast Anticancer Drug Screen. Data for the rad52 strain (AID 147);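 also: 0% = growth of vehicle-treated control cultures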; conditions: S. cerevisiae rad52 mutant growth inhibition, active compounds read high
Method in brief: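 Read-out: growth inhibition versus vehicle-treated controls. Cells were a DNA repair-deficient yeast strain treated with compounds.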

[11] = NCI Yeast Anticancer Drug Screen. Data for the wt1 strain (AID 149);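 also: 0% = growth of vehicle-treated wt1 cultures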; conditions: S. cerevisiae wt1 strain (SPY 50644) growth inhibition, active compounds read high
Method in brief: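 Each compound is tested on wt1 yeast and the loss of growth versus vehicle gives the inhibition value.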

[12] = NCI Yeast Anticancer Drug Screen. Data for the rad50EPP+ strain (AID 151);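 also: 0% = growth of vehicle-treated control cultures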; conditions: S. cerevisiae rad50 mutant strain, active compounds read high
Method in brief: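 Growth inhibition read against vehicle controls in rad50EPP+ yeast, a strain altered in DNA damage repair, after compound exposure.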

[13] = NCI Yeast Anticancer Drug Screen. Data for the rad50 strain (AID 155);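 also: 0% = growth of vehicle-only cultures of the same strain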; conditions: S. cerevisiae rad50 strain growth inhibition, active compounds read high
Method in brief: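 Vehicle-treated cultures provide the reference for the growth inhibition reported for compound-exposed, repair-deficient yeast.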

[14] = NCI Yeast Anticancer Drug Screen. Data for the cln2 rad14 strain (AID 165);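 also: 0% = growth equal to vehicle treated cultures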; conditions: S. cerevisiae cln2 rad14 strain, active compounds read high
Method in brief: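 cln2 rad14 yeast strain; compound exposure; growth inhibition read vs vehicle controls.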

[15] = NCI Yeast Anticancer Drug Screen. Data for the mgt1 strain (AID 153); conditions: S. cerevisiae mgt1 mutant growth inhibition, active compounds read high
Method in brief: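 mgt1 yeast grown with test compound; read-out is growth inhibition versus vehicle-treated cultures.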

[16] = NCI Yeast Anticancer Drug Screen. Data for the CLN2oe strain (AID 163);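 also: 0% = growth of vehicle-only control cultures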; conditions: S. cerevisiae CLN2oe strain, active compounds read high
Method in brief: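 Read-out: yeast growth inhibition, expressed relative to vehicle-only controls. The strain bears an engineered cell-cycle alteration.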

[17] = at 5.0 µM (retest, dose inferred, filed as 0.5)
[18] = at 50.0 µM (retest, dose inferred, filed as 5.0)

Measured: growth inhibition

S=c1nc(Cl)cc2[nH]c(Cl)cn12
inactive: [2]; at 1.2 µM 1% | [2]; at 3.7 µM -1% | [2]; at 11.0 µM 10% | [2]; at 33.0 µM 20% | [2]; at 100.0 µM 59% | [3]; [17] -61% | [3]; [18] 3% | [3]; at 50.0 µM 47.4% | [4]; at 1.2 µM -4% | [4]; at 3.7 µM -3% | [4]; [17] -30% | [4]; at 11.0 µM 9% | [4]; at 33.0 µM 30% | [4]; [18] 44% | [5]; at 1.2 µM 2% | [5]; at 3.7 µM 3% | [5]; at 11.0 µM 5% | [5]; at 33.0 µM 11% | [6]; at 1.2 µM 8% | [6]; at 3.7 µM 1% | [6]; at 11.0 µM 5% | [6]; at 33.0 µM 19% | [7]; at 1.2 µM 3% | [7]; at 3.7 µM 3% | [7]; at 11.0 µM 15% | [7]; at 33.0 µM 42% | [8]; [17] -117% | [8]; [18] 10% | [9]; at 1.2 µM 1% | [9]; at 3.7 µM 3% | [9]; at 11.0 µM 14% | [9]; at 33.0 µM 44%
active: [1]; at 100.0 µM 80% | [4]; at 50.0 µM 78.5% | [4]; at 100.0 µM 94% | [5]; at 100.0 µM 83% | [6]; at 100.0 µM 90% | [7]; at 100.0 µM 99% | [8]; at 50.0 µM 96.5% | [9]; at 100.0 µM 96%

Cc1cccc(/C=N\NC(=S)N2CCCCC2)n1
inactive: [10]; at 1.2 µM -17% | [10]; at 3.7 µM 67% | [11]; at 1.2 µM -5% | [12]; at 1.2 µM -10% | [12]; at 3.7 µM -17% | [13]; at 1.2 µM 19% | [13]; at 3.7 µM 57% | [1]; at 1.2 µM -41% | [4]; at 1.2 µM -2% | [5]; at 1.2 µM 7% | [6]; at 1.2 µM -33% | [6]; at 3.7 µM 63% | [9]; at 1.2 µM -7%
active: [10]; at 11.0 µM 97% | [10]; at 33.0 µM 98% | [10]; at 100.0 µM 97% | [11]; at 3.7 µM 92% | [11]; at 11.0 µM 99% | [11]; at 33.0 µM 99% | [11]; at 100.0 µM 99% | [12]; at 11.0 µM 86% | [12]; at 33.0 µM 97% | [12]; at 100.0 µM 97% | [13]; [17] 98% | [13]; at 11.0 µM 97% | [13]; at 33.0 µM 97% | [13]; [18] 100% | [13]; at 50.0 µM 88.8% | [13]; at 100.0 µM 98% | [1]; at 3.7 µM 93% | [1]; [17] 97% | [1]; at 11.0 µM 98% | [1]; at 33.0 µM 99% | [1]; [18] 100% | [1]; at 50.0 µM 93.2% | [1]; at 100.0 µM 98% | [3]; [17] 97% | [3]; [18] 99% | [3]; at 50.0 µM 91.5% | [14]; [17] 98% | [14]; [18] 100% | [14]; at 50.0 µM 92.8% | [4]; at 3.7 µM 93% | [4]; [17] 97% | [4]; at 11.0 µM 98% | [4]; at 33.0 µM 99% | [4]; [18] 99% | [4]; at 50.0 µM 91.8% | [4]; at 100.0 µM 99% | [5]; at 3.7 µM 92% | [5]; at 11.0 µM 99% | [5]; at 33.0 µM 99% | [5]; at 100.0 µM 95% | [6]; at 11.0 µM 98% | [6]; at 33.0 µM 98% | [6]; at 100.0 µM 99% | [8]; [17] 98% | [8]; [18] 99% | [8]; at 50.0 µM 88.7% | [9]; at 3.7 µM 92% | [9]; at 11.0 µM 97% | [9]; at 33.0 µM 98% | [9]; at 100.0 µM 98%

S=c1[nH]nc(-c2ccc(Cl)cc2)s1
active: [10]; at 33.0 µM 93% | [10]; at 100.0 µM 97% | [11]; at 33.0 µM 78% | [11]; at 100.0 µM 96% | [15]; at 33.0 µM 83% | [15]; at 100.0 µM 97% | [13]; [17] 73% | [13]; at 33.0 µM 90% | [13]; [18] 99% | [13]; at 50.0 µM 87.2% | [13]; at 100.0 µM 95% | [1]; [17] 72% | [1]; at 33.0 µM 71% | [1]; [18] 99% | [1]; at 50.0 µM 87.8% | [1]; at 100.0 µM 96% | [2]; at 33.0 µM 92% | [2]; at 100.0 µM 97% | [3]; [18] 97% | [16]; at 100.0 µM 95% | [14]; [18] 97% | [4]; at 33.0 µM 81% | [4]; [18] 96% | [4]; at 100.0 µM 96% | [5]; at 100.0 µM 96% | [6]; at 100.0 µM 96% | [7]; at 100.0 µM 94% | [8]; [17] 80% | [8]; [18] 99% | [8]; at 50.0 µM 86% | [9]; at 33.0 µM 92% | [9]; at 100.0 µM 96%
inactive: [10]; at 1.2 µM 16% | [10]; at 3.7 µM 7% | [10]; at 11.0 µM 23% | [11]; at 1.2 µM -18% | [11]; at 3.7 µM -21% | [11]; at 11.0 µM -25% | [15]; at 1.2 µM 8% | [15]; at 3.7 µM 11% | [15]; at 11.0 µM 12% | [13]; at 1.2 µM -6% | [13]; at 3.7 µM -7% | [13]; at 11.0 µM 21% | [1]; at 1.2 µM 1% | [1]; at 3.7 µM 12% | [1]; at 11.0 µM -15% | [2]; at 1.2 µM -24% | [2]; at 3.7 µM -18% | [2]; at 11.0 µM -16% | [3]; [17] -8% | [16]; at 1.2 µM 6% | [16]; at 3.7 µM 12% | [16]; at 11.0 µM -10% | [16]; at 33.0 µM 55% | [14]; [17] 52% | [4]; at 1.2 µM 23% | [4]; at 3.7 µM 24% | [4]; [17] 27% | [4]; at 11.0 µM 16% | [5]; at 1.2 µM -28% | [5]; at 3.7 µM -21% | [5]; at 11.0 µM -28% | [5]; at 33.0 µM 69% | [6]; at 1.2 µM -16% | [6]; at 3.7 µM -17% | [6]; at 11.0 µM -8% | [6]; at 33.0 µM 67% | [7]; at 1.2 µM -13% | [7]; at 3.7 µM -13% | [7]; at 11.0 µM -16% | [7]; at 33.0 µM 64% | [9]; at 1.2 µM -15% | [9]; at 3.7 µM -6% | [9]; at 11.0 µM 21%
